Active and inactive are the calls of the source. Calls come from the whole dose curve; as a rule, active = well fitted curve in the direction sought with a large enough effect; inconclusive = small, poorly fitted or top-dose-only effect, or effect the other way, or another doubt; inactive = no such curve, though single readings can be large or run the other way.

These results are taken from PubChem BioAssay (NCATS).

The nature of this test: qHTS of Nrf2 Activators: LOPAC Validation (AID 624149). The settings on record: Nrf2/ARE reporter cell assay; series mostly up to 46.1 µM. The source says: Many diseases have some form of oxidative stress injury and ties to inflammation, causing a host of problems for the patient. The antioxidant response element (ARE) plays an important role in alleviating the harmful effects of oxidative stress. The antioxidant response element (ARE) is a transcriptional regulatory element involved in the activation of genes coding for a number of antioxidant proteins and detoxifying enzymes. These enzymes work in concert to protect tissues from oxidative insults and chemical toxicities in human hepatocytes and immune cells. The protective effects of ARE activation are primarily triggered through Nrf2 (NF-E2-related factor) binding to and activating AREs. It is known that Nrf2 controls the production of over 250 antioxidant and detoxification proteins (Hu et al., 2006), thereby protecting tissues by increasing cellular antioxidant content and suppressing inflammatory signaling pathways. The transcription factor Nrf2 is a central link between oxidative chemicals, such as phenolic antioxidants and electrophilic compounds, and the activation of ARE. Nrf2 levels are constitutively low as a consequence of its interaction with Keap1, which targets its degradation (Zipper and Mulcahy, 2002). Electrophiles react with key cysteine residues in Keap1, releasing Nrf2 and allowing its translocation to the nucleus. Once within the nucleus, Nrf2 complexes with coactivators such as p300, and binds to the AREs to induce gene transcription of cytoprotective enzymes, resulting in the prevention of toxicity. Activation of Nrf2 protects tissues by increasing cellular antioxidant content and suppressing inflammatory signaling pathways. Identifying novel and potent Nrf2 activators by using the AREc32 cell line to detect ARE activation by small molecules will lead to the identification and development of probes to study protective pathways in multiple tissues. These specific probes are essential to study the ARE pathway, and eventually to determine whether this pathway does activate genes that could protect against a host of diseases, including cardiovascular diseases, obesity, diabetes, Alzheimer's, and Parkinson's disease.
This project's aim is to identify novel and potent Nrf2 activators by using the AREc32 cell line to detect ARE activation by small molecules, which will lead to the identification and development of probes to study the ARE pathway.
NIH Chemical Genomics Center [NCGC]
NIH Molecular Libraries Probe Centers Network [MLPCN]
Assay Submitter (PI): Curtis Klaassen, University of Kansas Medical Center
5 uL of 1000 cells/well of AREc32_Fluc cells are seeded into 1536-well plate in OPTI-MEM medium with 5% FBS. The plates are incubated overnight at 37 deg C with 5% CO2. Then through pin tool transfer, 23 nL of compounds are added to each well before a 24 hr incubation at 37 deg C with 5% CO2. After the addition of 2.5 uL of Steady-Glo. the plates are kept at RT for 30 min, before they are read on the ViewLux
(Quantitative high-throughput screening tests each substance at several concentrations.)
For the compound `Cc1cc(C(C)(C)C)c(O)c(C)c1CC1=NCCN1`, the outcome was inactive.

For the compound `Cc1cnc(C(=O)NCCc2ccc(S(=O)(=O)NC(=O)NC3CCCCC3)cc2)cn1`, the call was inactive.

On to `Cc1cc(C(C)(C)C)cc(C)c1CC1=NCCN1`, for which the compound was called inactive.

Take `COC(=O)Nc1nc2ccc(C(=O)c3cccs3)cc2[nH]1`: the compound was called inactive.

Take `Nc1nc2c(ncn2COC(CO)CO)c(=O)[nH]1`: the compound was classed as inactive.

`COc1ccccc1OCCNCC(O)COc1cccc2[nH]c3ccccc3c12` (stereo not given): the outcome was inactive.

As for `COc1ccc2[nH]cc(CCNC(C)=O)c2c1`, the outcome was inactive.

In the case of `Clc1ccc2c(c1)C(N1CCNCC1)=Nc1ccccc1O2`, the compound was called inactive.

Consider `C[C@](N)(Cc1ccc(O)c(O)c1)C(=O)O`, for which the compound was called inactive.

On to `CCOC(=O)c1ncn2c1CN(C)C(=O)c1cc(F)ccc1-2`, for which the compound was classed as inactive.

Regarding `CC(C)NCC(O)COc1ccc(CCOCC2CC2)cc1` (stereo not given), the result was inactive.

Take `C[C@H]1c2cccc(O)c2C(O)=C2C(=O)[C@]3(O)C(O)=C(C(N)=O)C(=O)[C@@H](N(C)C)[C@@H]3[C@@H](O)[C@@H]21`: the compound was called inactive.

For `Cn1ccc2cc3c(cc21)CCN3C(=O)Nc1cccnc1`, the result was inactive.

Consider `COc1cc2c(c(OC)c1OC)-c1ccc(OC)c(=O)cc1[C@@H](NC(C)=O)CC2`, for which the result was inactive.

Consider `CC(COc1ccccc1)N(CCCl)Cc1ccccc1` (stereo not given), for which the result was inactive.

For the compound `CNCCCC12CCC(c3ccccc31)c1ccccc12`, the outcome was inactive.

Take `CN1C(C(=O)Nc2ccccn2)=C(O)c2ccccc2S1(=O)=O`: the call was inactive.

As for `Nc1ccn([C@H]2CC[C@@H](CO)O2)c(=O)n1`, the compound was called inactive.

In the case of `O=C1Cc2cc(CCN3CCN(c4nsc5ccccc45)CC3)c(Cl)cc2N1`, the call was inactive.

On to `CCN1CCCC1CNC(=O)c1cc(S(=O)(=O)CC)c(N)cc1OC` (stereo not given), for which the outcome was inactive.

Regarding `CC(C)Cc1ccc(C(C)C(=O)O)cc1` (stereo not given), the outcome was inactive.

In the case of `CC(C)C(=O)Nc1ccc([N+](=O)[O-])c(C(F)(F)F)c1`, the call was inactive.

In the case of `CN1CCC(=C2c3ccccc3CC(=O)c3sccc32)CC1`, the compound was classed as inactive.

In the case of `CN1CCC(=C2c3ccccc3C=Cc3ccccc32)CC1`, the outcome was inactive.

As to `CC#C[C@]1(O)CC[C@H]2[C@@H]3CCC4=CC(=O)CCC4=C3[C@@H](c3ccc(N(C)C)cc3)C[C@@]21C`, the compound was classed as inactive.

`O=C(Nc1ccc([N+](=O)[O-])cc1Cl)c1cc(Cl)ccc1O`: the compound was classed as inactive.

As to `CN(C)CCCN1c2ccccc2CCc2ccc(Cl)cc21`, the call was inactive.

`COc1ccc(CCN(C)CCCC(C#N)(c2ccc(OC)c(OC)c2)C(C)C)cc1OC` (stereo not given): the result was inactive.

For `NCCS(=O)(=O)O`, the outcome was inactive.

Regarding `COc1nc(C)nc(Cl)c1NC1=NCCN1`, the result was inactive.

Take `NC(CO)C(=O)NNCc1ccc(O)c(O)c1O` (stereo not given): the compound was classed as inactive.

Take `CCOC(=O)Nc1ccc(NCc2ccc(F)cc2)nc1N`: the call was inactive.

Turning to `NS(=O)(=O)c1cc2c(cc1Cl)NCNS2(=O)=O`, the compound was called inactive.

In the case of `COc1ccccc1OCC(O)CN1CCN(CC(=O)Nc2c(C)cccc2C)CC1` (stereo not given), the compound was called inactive.

Regarding `COc1ccc(C2CNC(=O)C2)cc1OC1CCCC1` (stereo not given), the result was inactive.

Take `Cc1cn([C@H]2C=C[C@@H](CO)O2)c(=O)[nH]c1=O`: the compound was called inactive.

As for `Cc1ccccc1N1C(=O)c2cc(S(N)(=O)=O)c(Cl)cc2NC1C` (stereo not given), the outcome was inactive.

With `O=c1[nH]cc(F)c(=O)[nH]1`, the call was inactive.

For the compound `COc1cc2nc(N(C)CCCNC(=O)C3CCCO3)nc(N)c2cc1OC` (stereo not given), the compound was classed as inactive.

Take `CCc1cccc2c3c([nH]c12)C(CC)(CC(=O)O)OCC3` (stereo not given): the compound was classed as inactive.
